Test results reported in the supplement of paper PMC4840960.
± gives the standard deviation of the averaged measurements.

Legend:
[1] = system: E18 rat cortical neuron-glia co-culture; test: fiber score / MBP score (myelination specific beyond OL differentiation) (ratio); higher = more myelination-specific MBP alignment; details: treatment time: 8 days (DIV5-DIV13)
In short: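 Library compounds were applied at 1 or 5 µM in myelination medium, DIV5 to DIV13, to primary E18 rat cortical co-cultures grown at 20,000 cells/well in 96-well plates. After 4 % paraformaldehyde fixation and MBP/Olig2/DAPI immunostaining, four 10X fields per well in duplicate wells were scored. Each value is continuous MBP fiber length per Olig2+ nucleus divided by thresholded MBP area × intensity per Olig2+ nucleus.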

[2] = system: E18 rat cortical neuron-glia co-culture; test: myelination (MBP fiber length per Olig2+ nucleus), % of 1 µM DAPT response (DMSO = 0) (% of DAPT); higher = more myelination, active = 50 or more; details: treatment time: 8 days (DIV5-DIV13)
In short: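 Library compounds at 1 or 5 µM in myelination medium were applied from DIV5 to DIV13 to papain-dissociated E18 rat cortical co-cultures seeded at 20,000 cells/well on poly-d-lysine/laminin 96-well plates. Fixed cells (4 % paraformaldehyde) were immunostained for MBP and Olig2 with DAPI, and four 10X fields were analysed in each duplicate well. Continuous straight MBP fiber length per Olig2+ nucleus was set to 0 for 0.1 % DMSO and to 100 for a 1 µM positive control.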

O=C(O)CCc1nc(-c2ccccc2)c(-c2ccccc2)o1 [Oxaprozin]
fiber score / MBP score ([1]; 1 µM): 0.677 | fiber score / MBP score ([1]; 5 µM): 0.752 | myelination ([2]; 1 µM): -17 (inactive) | myelination ([2]; 5 µM): -14 (inactive)

COc1ccc(CN2CCN(C(c3ccc(F)cc3)c3ccc(F)cc3)CC2)c(OC)c1OC [Lomerizine]
fiber score / MBP score ([1]; 1 µM): 1.05 | fiber score / MBP score ([1]; 5 µM): 0.643 | myelination ([2]; 1 µM): 14.1 (inactive) | myelination ([2]; 5 µM): -23.5 (inactive)

CC(=O)CCCCn1c(=O)c2c(ncn2C)n(C)c1=O [Pentoxifylline]
fiber score / MBP score ([1]; 1 µM): 0.817 ± 0.062 | fiber score / MBP score ([1]; 5 µM): 0.839 ± 0.17 | myelination ([2]; 1 µM): -4.66 (inactive) | myelination ([2]; 5 µM): -23.8 (inactive)

CCOC(=O)[C@H](CCc1ccccc1)N[C@@H](C)C(=O)N1[C@H](C(=O)O)C[C@@H]2CCC[C@@H]21 [Ramipril]
fiber score / MBP score ([1]; 1 µM): 0.635 ± 0.29 | fiber score / MBP score ([1]; 5 µM): 0.628 ± 0.47 | myelination ([2]; 1 µM): -11.2 (inactive) | myelination ([2]; 5 µM): -8.93 (inactive)

CCCCN1CCCCC1C(=O)Nc1c(C)cccc1C (centres undefined) [Bupivacaine]
fiber score / MBP score ([1]; 1 µM): 0.752 | fiber score / MBP score ([1]; 5 µM): 0.575 | myelination ([2]; 1 µM): -11.2 (inactive) | myelination ([2]; 5 µM): -16.6 (inactive)

COC1=CC(=O)C[C@@H](C)[C@]12Oc1c(Cl)c(OC)cc(OC)c1C2=O [Griseofulvin]
fiber score / MBP score ([1]; 1 µM): 0.759 | fiber score / MBP score ([1]; 5 µM): 0.92 | myelination ([2]; 1 µM): -17.8 (inactive) | myelination ([2]; 5 µM): 21.8 (inactive)

CC[C@H](C)C(=O)O[C@H]1C[C@@H](C)C=C2C=C[C@H](C)[C@H](CC[C@@H]3C[C@@H](O)CC(=O)O3)[C@H]21 [Lovastatin]
fiber score / MBP score ([1]; 1 µM): 2.07 | fiber score / MBP score ([1]; 5 µM): 6.02 | myelination ([2]; 1 µM): -6.08 (inactive) | myelination ([2]; 5 µM): 1.23 (inactive)

COc1ccc(CC2c3cc(OC)c(OC)cc3CC[N+]2(C)CCC(=O)OCCCCCOC(=O)CC[N+]2(C)CCc3cc(OC)c(OC)cc3C2Cc2ccc(OC)c(OC)c2)cc1OC (centres undefined) [Atracurium]
fiber score / MBP score ([1]; 1 µM): 0.771 | fiber score / MBP score ([1]; 5 µM): 0.948 | myelination ([2]; 1 µM): -11.6 (inactive) | myelination ([2]; 5 µM): 63.1

COc1nc(C)nc(Cl)c1NC1=NCCN1 [Moxonidine]
fiber score / MBP score ([1]; 1 µM): 0.758 | fiber score / MBP score ([1]; 5 µM): 0.82 | myelination ([2]; 1 µM): -10.8 (inactive) | myelination ([2]; 5 µM): -21.6 (inactive)

O=C(CCCN1CCC(O)(c2ccc(Cl)cc2)CC1)c1ccc(F)cc1 [Haloperidol]
fiber score / MBP score ([1]; 1 µM): 0.526 | fiber score / MBP score ([1]; 5 µM): 0.498 | myelination ([2]; 1 µM): -18 (inactive) | myelination ([2]; 5 µM): -13.9 (inactive)

OCc1cc(C(O)CNCCCCCCOCCCCc2ccccc2)ccc1O (centres undefined) [Salmeterol]
fiber score / MBP score ([1]; 1 µM): 0.225 | fiber score / MBP score ([1]; 5 µM): 0.0809 | myelination ([2]; 1 µM): -29.9 (inactive) | myelination ([2]; 5 µM): -37.6 (inactive)

Nc1ccn([C@@H]2CS[C@H](CO)O2)c(=O)n1 [Lamivudine]
fiber score / MBP score ([1]; 1 µM): 0.832 ± 0.033 | fiber score / MBP score ([1]; 5 µM): 0.619 ± 0.073 | myelination ([2]; 1 µM): -7.54 (inactive) | myelination ([2]; 5 µM): -12.3 (inactive)

COC(=O)CCc1ccc(OCC(O)CNC(C)C)cc1 (centres undefined) [Esmolol]
fiber score / MBP score ([1]; 1 µM): 1.07 | fiber score / MBP score ([1]; 5 µM): 0.988 | myelination ([2]; 1 µM): 2.16 (inactive) | myelination ([2]; 5 µM): -0.768 (inactive)

Fc1ccc([C@@H]2CCNC[C@H]2COc2ccc3c(c2)OCO3)cc1 [Paroxetine]
fiber score / MBP score ([1]; 1 µM): 0.8051 ± 0.003 | fiber score / MBP score ([1]; 5 µM): 1.08 ± 0.16 | myelination ([2]; 1 µM): -13.8 (inactive) | myelination ([2]; 5 µM): 3.71 (inactive)

CC(=O)OCC(=O)[C@@]1(O)CC[C@H]2[C@@H]3CCC4=CC(=O)C=C[C@]4(C)[C@H]3[C@@H](O)C[C@@]21C [Prednisolone acetate]
fiber score / MBP score ([1]; 1 µM): 0.826 | fiber score / MBP score ([1]; 5 µM): 0.704 | myelination ([2]; 1 µM): -5.64 (inactive) | myelination ([2]; 5 µM): -10.6 (inactive)

CN1C(C(=O)Nc2ccccn2)=C(O)c2ccccc2S1(=O)=O [Piroxicam]
fiber score / MBP score ([1]; 1 µM): 0.787 | fiber score / MBP score ([1]; 5 µM): 1.04 | myelination ([2]; 1 µM): -10.9 (inactive) | myelination ([2]; 5 µM): -8.56 (inactive)

NC(=O)N1c2ccccc2CC(=O)c2ccccc21 [Oxcarbazepine]
fiber score / MBP score ([1]; 1 µM): 1.02 | fiber score / MBP score ([1]; 5 µM): 1.17 | myelination ([2]; 1 µM): 3.46 (inactive) | myelination ([2]; 5 µM): 196

CC1(C)O[C@@H]2[C@@H](CO[C@@]3(COS(N)(=O)=O)OC(C)(C)O[C@@H]23)O1 [Topiramate]
fiber score / MBP score ([1]; 1 µM): 0.669 | fiber score / MBP score ([1]; 5 µM): 0.896 | myelination ([2]; 1 µM): -20.2 (inactive) | myelination ([2]; 5 µM): -11.6 (inactive)

C[C@@](Cc1ccc(O)c(O)c1)(NN)C(=O)O [Carbidopa]
fiber score / MBP score ([1]; 1 µM): 0.917 | fiber score / MBP score ([1]; 5 µM): 0.776 | myelination ([2]; 1 µM): -3.67 (inactive) | myelination ([2]; 5 µM): -7.64 (inactive)

CN1C2CCCC1CC(NC(=O)c1nn(C)c3ccccc13)C2 (centres undefined) [Granisetron]
fiber score / MBP score ([1]; 1 µM): 0.781 | fiber score / MBP score ([1]; 5 µM): 1.1 | myelination ([2]; 1 µM): -10.7 (inactive) | myelination ([2]; 5 µM): 1.32 (inactive)

CC(C)Oc1ccc2c(=O)c(-c3ccccc3)coc2c1 [Ipriflavone]
fiber score / MBP score ([1]; 1 µM): 0.908 | fiber score / MBP score ([1]; 5 µM): 0.957 | myelination ([2]; 1 µM): -8.04 (inactive) | myelination ([2]; 5 µM): -7.62 (inactive)

CCCNCC(O)COc1ccccc1C(=O)CCc1ccccc1 (centres undefined) [Propafenone]
fiber score / MBP score ([1]; 1 µM): 0.873 | fiber score / MBP score ([1]; 5 µM): 0.376 | myelination ([2]; 1 µM): -1.52 (inactive) | myelination ([2]; 5 µM): -22.4 (inactive)

O=C(O)CCNC(=O)c1ccc(/N=N/c2ccc(O)c(C(=O)O)c2)cc1 [Balsalazide]
fiber score / MBP score ([1]; 1 µM): 0.862 | fiber score / MBP score ([1]; 5 µM): 0.833 | myelination ([2]; 1 µM): -5.47 (inactive) | myelination ([2]; 5 µM): -9.22 (inactive)

CC1=C(C(=O)O)N2C(=O)[C@@H](NC(=O)[C@H](N)c3ccccc3)[C@H]2SC1 [Cephalexin]
fiber score / MBP score ([1]; 1 µM): 0.963 | fiber score / MBP score ([1]; 5 µM): 0.986 | myelination ([2]; 1 µM): -2.86 (inactive) | myelination ([2]; 5 µM): -1.59 (inactive)

NC1CCN(c2cccc(Cl)n2)CC1
fiber score / MBP score ([1]; 1 µM): 1.09 | fiber score / MBP score ([1]; 5 µM): 0.551 | myelination ([2]; 1 µM): 4.32 (inactive) | myelination ([2]; 5 µM): -35 (inactive)

CC(C)OC(=O)CCC/C=C\C[C@@H]1[C@@H](CC[C@@H](O)CCc2ccccc2)[C@H](O)C[C@@H]1O [Latanoprost]
fiber score / MBP score ([1]; 1 µM): 0.955 | fiber score / MBP score ([1]; 5 µM): 0.853 | myelination ([2]; 1 µM): -8.13 (inactive) | myelination ([2]; 5 µM): -8.74 (inactive)
